The values that follow come from PubChem BioAssay (NCATS).

Values joined by “and” are separate entries in the source; they are usually repeats but may differ in a detail not shown here. Equal entries are not always repeated. Records with an inconclusive call do not appear. A structure can be active in one record and inactive in another. Active and inactive are the calls of the source. Unless noted, calls come from the whole dose curve; as a rule, active = well fitted curve in the direction sought with a large enough effect; inconclusive = small, poorly fitted or top-dose-only effect, or another doubt; inactive = no such curve, though single readings can be large; an effect the other way counts as inactive or inconclusive.

In one test the target is Papain (Carica papaya) (UniProt P00784). The experiment in a line: Primary qHTS assay for inhibitors of the protease papain (AID 1645873).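 Note: papain turnover of Z-FR-AMC read as the AMC fluorescence gain over 10 min; % is set by controls: 0 for no effect and ±100 for the full control effect.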 A general note: In qHTS, concentration-response curves come from the screen itself.
The nature of test [1]: Primary qHTS for inhibitors of nuclear receptor binding SET domain protein 2 (NSD2) in an isogenic RCH-ACV NSD2 p.E1099K mutant (9B) (AID 1645876). Note: nearly all actives have a fitted effect of over 70% in size. Note: potency is the fitted concentration of half-maximal effect.
A short description of test [2]: Primary qHTS for inhibitors of nuclear receptor binding SET domain protein 2 (NSD2) in an RCH-ACV wild type WT cells (2C) (AID 1645877). Note: nearly all actives have a fitted effect of over 70% in size. Note: potency is the fitted concentration of half-maximal effect.
Test [3] concerns the target Metallo-beta-lactamase type 2 (Klebsiella pneumoniae) (UniProt C7C422). The experiment in a line: qHTS to identify inhibitors of the New Delhi Metallo-beta-lactamase (NDM): assay validation screen against the NCATS LOPAC Collection (AID 1794843). For activity change, negative = inhibition: % is set by controls: 0 for no effect and ±100 for the full control effect. Note: potency is the fitted concentration of half-maximal effect. A digest of the protocol:
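Absorbance at 485 nm from nitrocefin turnover (50 uM solution added), read at plateau, gives the read-out. Compounds in DMSO were incubated first with 2 nM final NDM-1 in pH 7.0 HEPES buffer containing 1 uM ZnSO4 and 0.01% Tween20.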

Test [4] concerns the target Glutathione peroxidase 1 (Homo sapiens) (UniProt P07203). The experiment in a line: Primary qHTS Assay for Inhibitors of Recombinant Selenoprotein Glutathione Peroxidase 1 (GPX1) (AID 1845191). Note: nearly all actives have a fitted effect of over 65% in size. The procedure, abridged:
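GR-coupled readout: NADPH consumption tracked by fluorescence, ex 340/em 450 nm, at t=0 and after 15 min at RT. Final mix 10 nM GPX1, 1 mM GSH, 0.5 mM CHP, 0.5 mM NADPH, 100 nM GR, 0.01% BSA, following 30 min enzyme–compound preincubation.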

In test [5] the target is N-terminal Xaa-Pro-Lys N-methyltransferase 1 (Homo sapiens) (UniProt Q9BV86). The experiment in a line: Confirmatory qHTS for Inhibitors of N-terminal methyltransferase 1 (NTMT1): MTaseGlo Assay (AID 1645874).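 For activity change, negative = inhibition: luminescence from SAH made as NTMT1 methylates SPKRIA peptide using SAM; 0% = DMSO control and -100% = no-enzyme control.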 Note: nearly all actives have a fitted effect of over 65% in size. Note: potency is the fitted concentration of half-maximal effect. The procedure, abridged: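 MTase-Glo luminescence measured SAH formed by 125 nM NTMT1 from 100 uM SAM and 1 uM SPKRIA peptide over 30 min at room temperature, following 15 min compound preincubation. Percent inhibition against no-enzyme and DMSO controls gave 4-parameter Hill fits.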

The target in test [6] is Catechol O-methyltransferase (Homo sapiens) (UniProt P21964). The experiment in a line: Confirmatory Screen for Target Class Profiling of Small Molecule Inhibitors of Methyltransferases (AID 1745852; calls by dose curve; note: potency is the fitted concentration of half-maximal effect). The settings on record: MTase-Glo luminescence, SAH detection, recombinant enzyme; measured here: COMT max response; stronger effect = lower value.
The target in test [7] is Guanidinoacetate N-methyltransferase (Homo sapiens) (UniProt Q14353). Described as above. Particulars: MTase-Glo luminescence, SAH detection, recombinant enzyme; activity change, negative = inhibition: at 57.3 µM (top of the series) unless noted.
Test [8] addresses Nicotinamide N-methyltransferase (Homo sapiens) (UniProt P40261). The test is described as above. Particulars: MTase-Glo luminescence, SAH detection, recombinant enzyme; measured here: NNMT max response; stronger effect = lower value.
Test [9] addresses Phenylethanolamine N-methyltransferase (Homo sapiens) (UniProt P11086). The description is as above. The settings on record: MTase-Glo luminescence, SAH detection, recombinant enzyme; measured here: PNMT max response; stronger effect = lower value.
The target of test [10] is Rap guanine nucleotide exchange factor 3 (Homo sapiens) (UniProt O95398). The experiment in a line: Confirmatory qHTS for antagonist of cAMP-regulated guanine nucleotide exchange factor 3 (EPAC1) (AID 1645880).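 Note: plate controls were DMSO only for no effect and full effect of the ATA control for full effect; nearly all actives have a fitted effect of over 55% in size.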 The procedure, abridged: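 Released BODIPY-GDP fluoresces less than Rap1-bound BODIPY-GDP; the signal is followed at 480/540 nm at 5-min intervals over 30 min, after 5 min at room temperature. Reactions contain 100 nM EPAC1, 250 nM RAP1B-BODIPY-GDP and 50 uM GDP; results are normalized to ATA and DMSO.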

Test [11] shares this target. The experiment in a line: Confirmatory qHTS for agonist of cAMP-regulated guanine nucleotide exchange factor 3 (EPAC1) (AID 1645881).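 Note: EPAC1 catalysed release of BODIPY-GDP from Rap1B seen as fluorescence loss; 100% = effect of cAMP agonist control; nearly all actives have a fitted effect of over 75% in size.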
For test [12], the target named is Rap guanine nucleotide exchange factor 4 (Homo sapiens) (UniProt Q8WZA2). The experiment in a line: Confirmatory qHTS for agonist of cAMP-regulated guanine nucleotide exchange factor 4 (EPAC2) (AID 1645884).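 Note: nucleotide exchange releases bodipy-GDP from Rap1 and this lowers its fluorescence; % is set by controls: 0 for no effect and ±100 for the full control effect; nearly all actives have a fitted effect of over 65% in size.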
Test [13] has the same target. The experiment in a line: Confirmatory qHTS for antagonist of cAMP-regulated guanine nucleotide exchange factor 4 (EPAC2) (AID 1645885). Note: % is set by controls: 0 for no effect and ±100 for the full control effect; nearly all actives have a fitted effect of over 25% in size.
The nature of test [14]: Viability counterscreen for antagonist of constitutive androstane receptor (CAR) against the NCATS DSHEA and TCM libraries (AID 1794837).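 Note: compound exposure lasted 24 h before viability reading; 0% is about no effect.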 A digest of the protocol: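 Viability was measured by CellTiter-Fluor fluorescence (405/540 nm, 1 hr) in HepG2-CYP2B6-hCAR cells. Cells were co-treated 24 hr with 48 uM CITCO (final), antagonist mode, and test substances.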
Test [15] in a line: Viability counterscreen for agonist of constitutive androstane receptor (CAR) against the NCATS DSHEA and TCM libraries (AID 1794838).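 Note: HepG2 cells with CYP2B6 reporter and hCAR plus 0.75 µM PK11195 antagonist; cells exposed to compound for 24 h; 0% is about no effect.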 The procedure, abridged:
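Cell viability, from CellTiter-Fluor fluorescence (405/540 nm), was scored after a 24 h, 37C exposure of HepG2 cells carrying CYP2B6 reporter and hCAR to test substances in presence of 0.75 uM PK11195.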
In general terms: Counterscreens check selectivity or assay interference.

Test [16] in a line: HepG2 viability counterscreen (readout 2: ATP content) against the NCATS DSHEA and TCM libraries (AID 1794840).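 Note: HepG2 cells exposed to substances for about 24 h; 0% is about no effect.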 A digest of the protocol:
(§1)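 Readout 1: cellular protease activity, GF-AFC substrate (25 uM final, 30 min, fluorescence 380/510 nm). Readout 2: ATP content by CellTiter-Glo luminescence after 30 min at RT. Both follow ~24 h exposure of HepG2 cells (1,000/well) to substances.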

Test [17] in a line: HepG2 viability counterscreen (readout 1: protease activity) against the NCATS DSHEA and TCM libraries (AID 1794841).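 Note: cells exposed to compounds for about 24 h before the protease read; 0% is about no effect.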 A digest of the protocol: as §1

Chain of Metallo-beta-lactamase type 2 (Klebsiella pneumoniae) (C7C422 whole entry, looked up): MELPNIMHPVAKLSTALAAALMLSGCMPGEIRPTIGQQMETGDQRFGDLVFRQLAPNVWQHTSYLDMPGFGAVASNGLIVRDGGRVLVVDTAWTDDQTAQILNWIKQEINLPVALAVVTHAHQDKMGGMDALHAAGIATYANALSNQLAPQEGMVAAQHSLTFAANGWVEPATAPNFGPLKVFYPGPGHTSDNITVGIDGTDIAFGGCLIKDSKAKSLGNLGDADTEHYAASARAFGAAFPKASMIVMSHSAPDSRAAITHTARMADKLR
Chain of Nicotinamide N-methyltransferase (Homo sapiens) (P40261 whole entry, looked up): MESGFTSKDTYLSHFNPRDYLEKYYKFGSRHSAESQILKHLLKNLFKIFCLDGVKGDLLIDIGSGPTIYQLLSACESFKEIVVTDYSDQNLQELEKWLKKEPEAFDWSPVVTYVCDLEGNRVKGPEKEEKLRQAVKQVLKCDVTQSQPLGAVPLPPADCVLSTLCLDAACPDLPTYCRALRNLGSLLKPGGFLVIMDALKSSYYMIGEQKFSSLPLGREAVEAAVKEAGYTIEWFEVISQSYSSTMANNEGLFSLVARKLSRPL
Chain of Glutathione peroxidase 1 (Homo sapiens) (P07203 whole entry, looked up): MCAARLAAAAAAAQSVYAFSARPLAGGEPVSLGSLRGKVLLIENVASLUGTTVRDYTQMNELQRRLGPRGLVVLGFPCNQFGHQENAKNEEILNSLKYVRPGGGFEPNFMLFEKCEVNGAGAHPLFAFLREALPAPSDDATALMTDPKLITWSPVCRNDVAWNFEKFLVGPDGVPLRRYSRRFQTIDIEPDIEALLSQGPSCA
Chain of N-terminal Xaa-Pro-Lys N-methyltransferase 1 (Homo sapiens) (Q9BV86 whole entry, looked up): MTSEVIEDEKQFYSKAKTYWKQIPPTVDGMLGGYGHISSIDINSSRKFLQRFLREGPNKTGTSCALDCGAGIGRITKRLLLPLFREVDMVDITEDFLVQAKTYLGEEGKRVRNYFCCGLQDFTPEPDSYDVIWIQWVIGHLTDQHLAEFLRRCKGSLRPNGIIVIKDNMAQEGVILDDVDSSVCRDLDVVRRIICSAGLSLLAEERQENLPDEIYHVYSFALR
Chain of Papain (Carica papaya) (P00784 whole entry, looked up, the tested form may be a part): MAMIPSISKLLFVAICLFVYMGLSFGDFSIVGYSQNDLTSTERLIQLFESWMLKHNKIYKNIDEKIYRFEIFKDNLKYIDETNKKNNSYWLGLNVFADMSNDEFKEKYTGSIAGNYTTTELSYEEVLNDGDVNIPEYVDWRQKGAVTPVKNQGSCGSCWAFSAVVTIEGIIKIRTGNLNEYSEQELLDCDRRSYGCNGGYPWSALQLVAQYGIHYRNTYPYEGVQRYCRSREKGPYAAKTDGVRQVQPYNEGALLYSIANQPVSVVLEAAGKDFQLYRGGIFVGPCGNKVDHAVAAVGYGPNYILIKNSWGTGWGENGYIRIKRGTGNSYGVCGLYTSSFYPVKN
Chain of Catechol O-methyltransferase (Homo sapiens) (P21964 whole entry, looked up): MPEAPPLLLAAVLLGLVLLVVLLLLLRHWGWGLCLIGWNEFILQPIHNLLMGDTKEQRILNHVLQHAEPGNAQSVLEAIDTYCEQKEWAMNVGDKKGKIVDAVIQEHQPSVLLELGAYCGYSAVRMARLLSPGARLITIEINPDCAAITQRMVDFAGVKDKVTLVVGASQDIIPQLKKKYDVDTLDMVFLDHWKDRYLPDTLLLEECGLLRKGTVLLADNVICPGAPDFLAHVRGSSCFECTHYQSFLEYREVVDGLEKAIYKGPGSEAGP
Chain of Phenylethanolamine N-methyltransferase (Homo sapiens) (P11086 whole entry, looked up): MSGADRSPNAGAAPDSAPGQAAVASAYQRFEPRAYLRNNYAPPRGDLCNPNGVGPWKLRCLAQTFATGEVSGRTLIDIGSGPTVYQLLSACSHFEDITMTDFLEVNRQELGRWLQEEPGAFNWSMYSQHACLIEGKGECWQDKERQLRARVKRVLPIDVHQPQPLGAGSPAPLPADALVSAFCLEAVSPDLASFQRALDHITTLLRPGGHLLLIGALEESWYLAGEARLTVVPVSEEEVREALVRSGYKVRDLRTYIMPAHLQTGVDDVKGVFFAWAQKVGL
Chain of Rap guanine nucleotide exchange factor 4 (Homo sapiens) (Q8WZA2 whole entry, looked up): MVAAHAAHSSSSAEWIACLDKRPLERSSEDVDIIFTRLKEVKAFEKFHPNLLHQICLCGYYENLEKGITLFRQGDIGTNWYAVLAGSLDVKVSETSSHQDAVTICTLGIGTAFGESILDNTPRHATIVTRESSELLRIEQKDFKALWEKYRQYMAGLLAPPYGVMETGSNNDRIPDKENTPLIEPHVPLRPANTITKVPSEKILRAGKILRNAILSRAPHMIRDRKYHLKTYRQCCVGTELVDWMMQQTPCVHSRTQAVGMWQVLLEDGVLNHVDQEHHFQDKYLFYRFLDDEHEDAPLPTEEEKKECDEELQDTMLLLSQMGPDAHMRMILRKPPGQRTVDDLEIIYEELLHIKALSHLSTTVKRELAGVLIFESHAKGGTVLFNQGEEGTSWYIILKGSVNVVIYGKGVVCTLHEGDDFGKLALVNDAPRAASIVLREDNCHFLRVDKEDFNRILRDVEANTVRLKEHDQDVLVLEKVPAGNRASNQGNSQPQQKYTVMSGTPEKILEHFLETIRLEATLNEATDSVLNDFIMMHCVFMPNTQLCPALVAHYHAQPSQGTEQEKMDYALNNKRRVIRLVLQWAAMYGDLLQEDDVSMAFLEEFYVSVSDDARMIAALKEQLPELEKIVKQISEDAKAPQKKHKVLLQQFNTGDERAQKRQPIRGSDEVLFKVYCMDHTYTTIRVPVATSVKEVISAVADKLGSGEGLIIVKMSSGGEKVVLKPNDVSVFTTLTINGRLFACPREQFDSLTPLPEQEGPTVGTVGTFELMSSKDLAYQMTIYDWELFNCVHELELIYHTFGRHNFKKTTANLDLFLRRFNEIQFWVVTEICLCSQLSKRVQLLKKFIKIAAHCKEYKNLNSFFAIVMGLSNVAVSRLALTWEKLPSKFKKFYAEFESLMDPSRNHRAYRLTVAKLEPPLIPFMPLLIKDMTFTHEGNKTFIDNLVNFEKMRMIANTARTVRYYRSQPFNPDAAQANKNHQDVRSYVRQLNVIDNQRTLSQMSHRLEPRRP
Chain of Rap guanine nucleotide exchange factor 3 (Homo sapiens) (O95398 whole entry, looked up): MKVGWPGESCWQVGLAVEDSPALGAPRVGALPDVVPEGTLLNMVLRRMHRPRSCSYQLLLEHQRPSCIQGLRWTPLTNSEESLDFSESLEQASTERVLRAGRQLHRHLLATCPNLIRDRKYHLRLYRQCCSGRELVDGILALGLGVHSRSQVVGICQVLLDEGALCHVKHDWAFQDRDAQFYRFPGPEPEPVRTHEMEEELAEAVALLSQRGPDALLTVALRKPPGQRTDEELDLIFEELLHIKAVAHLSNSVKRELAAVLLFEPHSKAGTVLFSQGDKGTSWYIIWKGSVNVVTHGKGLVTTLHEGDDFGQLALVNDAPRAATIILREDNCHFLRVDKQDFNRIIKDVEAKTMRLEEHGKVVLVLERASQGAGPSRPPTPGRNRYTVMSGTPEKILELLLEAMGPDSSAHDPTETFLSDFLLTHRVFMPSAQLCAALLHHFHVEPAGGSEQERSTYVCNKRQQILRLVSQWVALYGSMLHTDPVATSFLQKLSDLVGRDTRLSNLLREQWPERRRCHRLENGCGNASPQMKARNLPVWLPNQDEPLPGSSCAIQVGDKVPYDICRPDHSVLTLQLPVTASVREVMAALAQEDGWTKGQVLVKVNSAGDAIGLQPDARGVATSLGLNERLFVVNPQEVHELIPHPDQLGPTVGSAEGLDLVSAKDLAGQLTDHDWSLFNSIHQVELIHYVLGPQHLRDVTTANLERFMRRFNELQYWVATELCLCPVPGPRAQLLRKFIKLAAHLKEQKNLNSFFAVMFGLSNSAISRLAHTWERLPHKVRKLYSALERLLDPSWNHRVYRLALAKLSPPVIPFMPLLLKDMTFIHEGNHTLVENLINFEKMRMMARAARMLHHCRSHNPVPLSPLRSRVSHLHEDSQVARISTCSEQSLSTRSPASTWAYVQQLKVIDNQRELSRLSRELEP

As to `O=C(NCCN1CCOCC1)c1ccc(Cl)cc1`, the outcome with Papain (Carica papaya) was “inactive”. The Potency result in test [1], in [2], in [3] and in test [4] was “inactive” throughout.

As to `CCn1cc(C(=O)O)c(=O)c2ccc(C)nc21`, in the test with Papain (Carica papaya), the outcome is “inactive”. For the same molecule, the Potency entry in test [3] was “inactive”.

With `CN(C)CCC(c1ccccc1)c1ccccn1` (configuration not stated), in the test with Papain (Carica papaya), the outcome is “inactive”. The Potency result in [1], in test [2] and in test [3] was “inactive” throughout.

On to `COc1ccccc1N1CCN(CCCNc2cc(=O)n(C)c(=O)n2C)CC1`, for which, in the test with Papain (Carica papaya), the outcome is “inactive”. For the same molecule, the Potency result in test [1], in test [2], in test [3] and in test [4] was “inactive” throughout.

Turning to `O=C(Nc1ccccc1-c1cn2c(CN3CCNCC3)csc2n1)c1cnc2ccccc2n1`, the Potency in test [5] was 33.9 µM (active); in test [1], 20.5 µM (active) and 7.42 µM (active); in test [2] it was 4.09 µM (active) and 6.61 µM (active); in [7] it was 15.3 µM (active). Further, the figures for the activity in test [6], in [8] and in test [9] were -38.1%, -43.9% and -31.7%, respectively.

Consider `O=C(O)CCc1nc(-c2ccccc2)c(-c2ccccc2)o1`, for which the outcome with Papain (Carica papaya) was “inactive”. Also, the Potency entry in [1], in [2], in test [3] and in test [4] was “inactive” in each case.

Consider `CC(C)OC(=O)C(C)(C)Oc1ccc(C(=O)c2ccc(Cl)cc2)cc1`, for which the outcome with Papain (Carica papaya) is “inactive”. The Potency entry in test [1], in [2] and in test [4] was “inactive” in each case.

`CCN1CCC[C@H]1CNC(=O)c1cc(S(N)(=O)=O)ccc1OC`: the outcome with Papain (Carica papaya) is “inactive”. Further, the Potency entry in test [1], in [2] and in [3] was “inactive” in each case.

Take `O=C1NCC2(CCN(CCc3ccccc3)CC2)O1`: the outcome with Papain (Carica papaya) is “inactive”. In addition, the Potency result in test [1], in [2], in [3] and in test [4] was “inactive” each time.

`NCCS`: the outcome in the test with Papain (Carica papaya) was “inactive”. For the same molecule, the Potency entry in test [1], in test [2], in test [3] and in test [4] was “inactive” each time.

`CC1(C)CCC2=C(O1)c1ccccc1C(=O)C2=O`: the outcome (in the test with Papain (Carica papaya); in test [10]; in test [11]; in [12]; in test [13]) was “inactive” throughout. For the same molecule, the values for the Potency in [1], in test [2] and in test [7] were 13.2 µM (active), 9.34 µM (active) and 9.68 µM (active), respectively. Also, the results for the activity in [6], in test [8] and in [9] were -19.8%, -22.7% and -16.1%, respectively. Further, in test [3], the Potency result was “inactive”.

`Clc1ccc(Cn2c(CN3CCCC3)nc3ccccc32)cc1`: the outcome in the test with Papain (Carica papaya) was “inactive”. Besides, the Potency entry in test [2] is “inactive and 18.6 µM (active)”. For the same molecule, the Potency entry in [3] and in [4] was “inactive” in each case.

For the molecule `CC(=O)c1ccc(S(=O)(=O)NC(=O)NC2CCCCC2)cc1`, the outcome with Papain (Carica papaya) was “inactive”. Besides, the Potency result in [1], in [2] and in [3] was “inactive” each time.

Consider `Cc1cccc(Nc2nc(-c3ccncc3)cs2)c1`, for which the Potency in test [5] was 2.82 µM (active); in test [1], 10.3 µM (active) and 11.8 µM (active); in test [2], 10.3 µM (active) and 13.2 µM (active); in test [7], 13.6 µM (active). The activity in test [6] is -88.1%; in test [8], -73.8%; in [9], -88.3%. Also, in [4], the Potency result is “inactive”.

For the molecule `CC(=O)N[C@@H](CS)C(=O)O`, the outcome with Papain (Carica papaya) is “inactive”. The Potency entry in test [1], in test [2], in test [3] and in test [4] was “inactive” in each case.

On to `CCCCC1C(=O)N(c2ccccc2)N(c2ccccc2)C1=O`, for which the outcome with Papain (Carica papaya) was “inactive”. Also, the Potency result in test [1], in [2], in test [3] and in test [4] was “inactive” throughout.

Turning to `CC(C)NCC(O)COc1cccc2[nH]ccc12` (configuration not stated), in the test with Papain (Carica papaya), the outcome was “inactive”. Further, the Potency result in [1], in test [2], in test [3] and in [4] was “inactive” each time.

With `CC/C(=C(\c1ccccc1)c1ccc(OCCN(C)C)cc1)c1ccccc1`, the outcome with Papain (Carica papaya) was “inactive”. In addition, the Potency entry in test [1] and in [4] was “inactive” in each case. Also, the Potency in test [2] was 17.1 µM (active); in test [3] it was 14.1 µM (active) and inactive.

Take `CCCNC(=O)NS(=O)(=O)c1ccc(Cl)cc1`: the outcome in the test with Papain (Carica papaya) was “inactive”. Besides, the Potency entry in test [1], in test [2] and in test [3] was “inactive” in each case.

Take `C[N+](C)(C)CCCCCC[N+](C)(C)C`: the outcome with Papain (Carica papaya) was “inactive”. In addition, the Potency entry in test [1], in test [2], in test [3] and in test [4] was “inactive” each time.

`O=c1c(-c2ccc(O)cc2)coc2cc(O)ccc12`: in the test with Papain (Carica papaya), the outcome is “inactive”. In addition, the Potency entry in test [5] was “inactive”.

For `COc1cc(Nc2ncc(F)c(Nc3ccc4c(n3)NC(=O)C(C)(C)O4)n2)cc(OC)c1OC`, the Potency entry in test [5] was “inactive”. Besides, the Potency is 817 nM (active) and 4.61 µM (active) in [1]; 1.03 µM (active) and 5.17 µM (active) in [2].

`CC(=O)CCCCn1c(=O)c2c(ncn2C)n(C)c1=O`: in the test with Papain (Carica papaya), the outcome is “inactive”. Further, the Potency result in test [1], in test [2], in [3] and in test [4] was “inactive” throughout.

Turning to `O=c1cc(-c2ccc(O)cc2)oc2cc(O)cc(O)c12`, the outcome (with Papain (Carica papaya); in [14]; in [15]; in test [16]; in [17]) was “inactive” throughout. For the same molecule, the results for the Potency in test [1] and in test [2] were 5.9 µM (active) and 4.68 µM (active), respectively. The Potency entry in [3] and in test [4] was “inactive” throughout.
